# Laboratory results taken from PubChem BioAssay (EPA / NIEHS).
# Records with an inconclusive call do not appear. Active and inactive are the calls of the source. The calls were made as follows, unless noted: active = hit-call score of the fitted dose curve at least 0.9, where 1 is the maximum; inconclusive = response in the unintended direction; inactive = score below 0.9.
# What was measured:
# [1] = target: Androgen Receptor/SRC-1 Co-activator, AR (gene 367) (UniProt P10275); test: OT_AR_ARSRC1_0960: Odyssey Thera (OT) 16-hour HEK293T Protein-Complementation Assay for Androgen Receptor/SRC-1 Co-activator (AID 2283353);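 also: actives raise the signal above DMSO so potency reflects increased AR and SRC-1 complex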
# How it was run: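 Interaction of AR with SRC-1 was followed by YFP fragment complementation in HEK293T cells after 16 h of dosing. Gain of nuclear-over-cytoplasmic 488 nm fluorescence against DMSO controls defined activity.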
# [2] = target: Androgen Receptor/SRC-1 Co-activator, AR (gene 367) (UniProt P10275); test: OT_AR_ARSRC1_0480: Odyssey Thera (OT) 8-hour HEK293T Protein-Complementation Assay for Androgen Receptor/SRC-1 Co-activator (AID 2283354);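 also: hits raise the complementation signal above DMSO so AC50 marks enhancers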
# How it was run: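 Measures AR/SRC-1 binding by Venus YFP fragment complementation in HEK293T stable lines at 8 h post-dose. Imaging quantifies the 488nm nucleus/cytoplasm ratio in ≥400 cells; DMSO defines baseline.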
# [3] = target: human Thyroid Receptor Alpha (TRa), THRA (gene 7067) (UniProt P10827); test: NVS_NR_hTRa_Antagonist: NovaScreen (NVS) Nuclear Receptor Binding Assay for human Thyroid Receptor Alpha Antagonism (TRa) (AID 2283362);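 also: activity is loss of signal relative to DMSO baseline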
# How it was run: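 Chemicals were first screened in duplicate at 25 uM, then actives were retested in concentration series. Binding to the extracted receptor was measured 1 h after dosing by AlphaLISA chemiluminescence, with decreased signal versus DMSO scored as activity.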
# [4] = target: Agonist Androgen Response Element (ARE), AR (gene 367) (UniProt P10275); test: OT_AR_ARELUC_AG_1440: Odyssey Thera (OT) 24-hour CHO-K1 Luciferase Assay for Agonist Androgen Response Element (ARE) (AID 2283379)
# How it was run: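 Agonist mode, 24 h exposure in CHO-K1 ARE-luciferase cells; values reflect luminescence induction over vehicle.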
# [5] = target: AR (gene 367) (UniProt P10275); test: ACEA_AR_antagonist_80hr: ACEA Biosciences xCELLigence Real-Time Cell Analysis on Androgen Receptor Antagonism for Proliferation (AID 2283787);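 also: 22Rv1 human prostate cancer cells with growth followed by electrical impedance; hits lower the impedance growth signal relative to DMSO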
# How it was run: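 Growth-kinetic antagonist readout in 22Rv1 cells, taken 80 h after continuous compound exposure. Activity fitted as signal loss relative to DMSO negative control.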
# [6] = target: Nucleoli Translocation, AR (gene 367) (UniProt P10275); test: UPITT_HCI_U2OS_AR_TIF2_Nucleoli_Agonist: University of Pittsburgh U2OS Androgen Receptor-Transcriptional Intermediary Factor 2 (AR-TIF2) Agonism High Content Imaging Assay for Nucleoli Translocation (AID 2283998)
# How it was run: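 Red-tagged human androgen receptor co-expressed with GFP-tagged TIF2 serves as the binding reporter. Primary testing used 20 uM final (0.2% DMSO); follow-up dose response covered 0.195 to 50 uM final (0.5% DMSO).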
# [7] = target: Ratio of Nucleoli Translocation and Cytoplasm, AR (gene 367) (UniProt P10275); test: UPITT_HCI_U2OS_AR_TIF2_Nucleoli_Cytoplasm_Ratio_Antagonist: University of Pittsburgh U2OS Androgen Receptor-Transcriptional Intermediary Factor 2 (AR-TIF2) Antagonism High Content Imaging Assay for Ratio of Nucleoli Translocation and Cytoplasm (AID 2283999);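 also: antagonists lower the DHT-driven ratio of nucleolar to cytoplasmic red signal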
# How it was run: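 High-content imaging quantifies the red nucleolar:cytoplasmic fluorescence ratio in U2OS cells with AR-RFP and TIF2-GFP. Final concentrations are 20 uM (screen) or 0.195–50 uM (dose response), analysed against DHT as baseline.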
# [8] = target: Ratio of Nucleoli Translocation and Cytoplasm, AR (gene 367) (UniProt P10275); test: UPITT_HCI_U2OS_AR_TIF2_Nucleoli_Cytoplasm_Ratio_Agonist: University of Pittsburgh U2OS Androgen Receptor-Transcriptional Intermediary Factor 2 (AR-TIF2) Agonism High Content Imaging Assay for Ratio of Nucleoli Translocation and Cytoplasm (AID 2284000);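 also: hits raise the red nucleolar to cytoplasm ratio above vehicle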
# How it was run: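 Read-out first: nucleolar-to-cytoplasm ratio of red (AR-RFP) signal, quantified by high-content imaging in U2OS cells co-expressing TIF2-GFP. Activity is scored as signal increase over DMSO. Single-point screening used 20 uM final (0.2% DMSO).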
# [9] = target: sheep Cyclooxygenase-1 (Cox1), PTGS1 (gene 443551) (UniProt P05979); test: NVS_ENZ_oCOX1: NovaScreen (NVS) Enzymatic Assay for sheep Cyclooxygenase-1 (Cox1) (AID 2283239);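 also: actives reduce cyclooxygenase activity so potencies are for inhibitors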
# How it was run: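 Native ovine seminal vesicle protein serves as enzyme source in this biochemical assay. Colorimetric signal is recorded 0.66 h after chemical addition, and decreases versus the DMSO control define activity.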
# [10] = target: Estrogen receptor (Homo sapiens) + Estrogen receptor beta (Homo sapiens) (UniProt P03372+Q92731); test: OT_ER_ERaERb_1440: Odyssey Thera (OT) 24-hour HEK293T Protein-Complementation Assay for Estrogen Receptor-alpha/-beta Homodimer (AID 2283356);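 also: heteromer of ER alpha and ER beta binding domains; hits raise reporter fluorescence and both agonists and antagonists give an increase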
# How it was run: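 Heterodimerisation of ERα (aa 310-547) and ERβ (aa 263-489) ligand binding domains was tracked as fluorescence gain in stably transfected HEK293T cells following 24 h dosing, normalised to DMSO controls.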
# [11] = target: human Peripheral-type Benzodiazepine Receptor (PBR), TSPO (gene 706) (UniProt P30536); test: NVS_MP_hPBR: NovaScreen (NVS) Membrane Protein Assay for human Peripheral-type Benzodiazepine Receptor (PBR) (AID 2283331);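 also: hits reduce radioligand binding relative to DMSO baseline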
# How it was run: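 Scintillation counts of filter-bound radioligand served as read-out after 1 h chemical dosing of human colonic membrane preparations. Activity was scored as signal loss against DMSO; initial duplicates at 25 uM, confirmatory concentration series afterward.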
# [12] = target: Estrogen receptor (Homo sapiens) (UniProt P03372); test: NVS_NR_hER: NovaScreen (NVS) Nuclear Receptor Binding Assay for human Estrogen Receptor (ER) (AID 2283348)
# How it was run: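 Scintillation signal from bound radioligand was measured 18 hours after chemical addition to cell-free MCF7 protein extracts, with DMSO as baseline. Activity was scored as signal loss; compounds ran first at 25 uM in duplicate.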
# [13] = target: chimpanzee Androgen Receptor (AR), AR (gene 747460) (UniProt O97775); test: NVS_NR_cAR: NovaScreen (NVS) Nuclear Receptor Binding Assay for chimpanzee Androgen Receptor (AR) (AID 2283346);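 also: radioligand displacement from AR measured by scintillation counting in a cell-free assay; a loss of bound radioligand signal versus DMSO counts as binding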
# How it was run: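 Cell-free competition binding with insect-cell (Sf9/Sf21) extracted chimpanzee AR; scintillation signal from lysate at 72 h. Screened in duplicate at 25 uM, then concentration-response for actives; fitting relative to DMSO.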
# [14] = target: Sodium channel protein type 1 subunit alpha (Rattus norvegicus) (UniProt P04774); test: NVS_IC_rNaCh_site2: NovaScreen (NVS) Ion Channel Assay for rat Sodium Channel, Site 2 (NaCh) (AID 2283322);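 also: hit means loss of radioligand binding signal relative to DMSO so AC50 marks displacement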
# How it was run: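 Membranes: rat forebrain. Format: competitive radioligand displacement, filter separation, scintillation readout, 1 h exposure. Primary screen in duplicate at 25 uM; actives retested in concentration series.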
# [15] = NVS_IC_rCaBTZCHL: NovaScreen (NVS) Ion Channel Assay for Calcium Channel, Type L, Benzothiazepine Site (CaBTZCHL) (AID 2283337)
# How it was run: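 Competitive displacement of a site-specific radioligand from rat cortex membranes, measured as signal loss against DMSO baseline by filter radiodetection after 1.5 h. Single-point 25 uM primary screen.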
# [16] = target: guinea pig Sigma Receptor, Non-selective Binding, SIGMAR1 (gene 100135589) (UniProt Q60492); test: NVS_OR_gSIGMA_NonSelective: NovaScreen (NVS) Nuclear Receptor Binding Assay for guinea pig Sigma Receptor, Non-selective Binding (AID 2283367)
# How it was run: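 gp brain membr., radioligand displacement, 1 h, filtration + scint. counting; DMSO = baseline; 25 uM x2 primary, conc.-response confirm.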
# [17] = IUF_NPC1b_proliferation_BrdU_72hr: Leibniz Research Institute for Environmental Medicine (IUF) 72-hour Neural Progenitor Cell Bromodeoxyuridine (BrdU) Proliferation Assay (NPC1b) (AID 2284207; active = hit-call score of the fitted dose curve at least 0.9, where 1 is the maximum; inactive = score below 0.9)
# How it was run: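 Proliferation of primary human neural progenitor cells: 72 h compound treatment at 37C, 5% CO2, pH 7.2-7.6, in EGF/FGF-containing medium. Readout is BrdU uptake (last 16 h) by chemiluminescent ELISA, normalised to DMSO.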
# [18] = IUF_NPC1a_proliferation_area_72hr: Leibniz Research Institute for Environmental Medicine (IUF) 72-hour Neural Progenitor Cell Proliferation Area Assay (NPC1a) (AID 2284208; active = hit-call score of the fitted dose curve at least 0.9, where 1 is the maximum; inactive = score below 0.9)
# How it was run: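 Proliferation is scored as sphere area gain in primary human fetal neural progenitors treated for 72 h in EGF/FGF-containing medium. Viability, LDH and BrdU readouts come from the same wells.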
# [19] = IUF_NPC1_viability_72hr: Viability Assessment at 72 hours in the Leibniz Research Institute for Environmental Medicine (IUF) Neural Progenitor Cell Proliferation Assay (NPC1) (AID 2284209; active = hit-call score of the fitted dose curve at least 0.9, where 1 is the maximum; inactive = score below 0.9)
# How it was run: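 Each well receives one 0.3 mm progenitor sphere from fetal brain cortex; test chemical is added at plating and left three days. Viability comes from alamar blue fluorescence, multiplexed with LDH and BrdU readouts in the same well.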
# [20] = IUF_NPC2c_oligodendrocyte_migration_120hr: Leibniz Research Institute for Environmental Medicine (IUF) 120-hour Neural Progenitor Cell Migration Assay for Oligodendrocyte Migration (NPC2c) (AID 2284297; active = hit-call score of the fitted dose curve at least 0.9, where 1 is the maximum; inactive = score below 0.9;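 also: O4-positive oligodendrocyte migration distance divided by radial glia migration distance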)
# How it was run: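 Primary hNPC spheres migrating on extracellular matrix, exposed five days to a 7-point dilution series with solvent control. Oligodendrocyte migration was scored by high-content imaging of O4 immunostaining and expressed relative to radial glia distance.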
# Chain of human Thyroid Receptor Alpha (TRa), THRA (gene 7067) (P10827 whole entry, looked up): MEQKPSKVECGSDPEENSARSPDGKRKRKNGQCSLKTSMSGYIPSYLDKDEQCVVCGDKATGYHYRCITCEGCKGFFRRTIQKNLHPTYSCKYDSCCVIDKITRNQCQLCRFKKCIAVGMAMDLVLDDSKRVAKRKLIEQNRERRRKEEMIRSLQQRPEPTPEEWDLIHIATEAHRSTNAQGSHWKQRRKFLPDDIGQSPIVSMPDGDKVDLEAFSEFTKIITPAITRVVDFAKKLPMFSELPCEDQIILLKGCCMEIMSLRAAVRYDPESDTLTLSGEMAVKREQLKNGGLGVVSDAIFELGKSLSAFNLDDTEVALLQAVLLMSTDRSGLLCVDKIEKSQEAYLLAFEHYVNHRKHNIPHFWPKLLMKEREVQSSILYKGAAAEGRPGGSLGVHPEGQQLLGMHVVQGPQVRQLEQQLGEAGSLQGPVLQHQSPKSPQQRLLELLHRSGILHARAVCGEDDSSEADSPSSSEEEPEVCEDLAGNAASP
# Chain of guinea pig Sigma Receptor, Non-selective Binding, SIGMAR1 (gene 100135589) (Q60492 whole entry, looked up): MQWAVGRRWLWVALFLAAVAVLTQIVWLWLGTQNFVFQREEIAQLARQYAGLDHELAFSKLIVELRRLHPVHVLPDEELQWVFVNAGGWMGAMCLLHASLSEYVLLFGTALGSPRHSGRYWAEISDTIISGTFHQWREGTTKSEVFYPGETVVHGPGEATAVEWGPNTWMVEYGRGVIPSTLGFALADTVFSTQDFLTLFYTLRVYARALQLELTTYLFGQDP
# Chain of sheep Cyclooxygenase-1 (Cox1), PTGS1 (gene 443551) (P05979 whole entry, looked up): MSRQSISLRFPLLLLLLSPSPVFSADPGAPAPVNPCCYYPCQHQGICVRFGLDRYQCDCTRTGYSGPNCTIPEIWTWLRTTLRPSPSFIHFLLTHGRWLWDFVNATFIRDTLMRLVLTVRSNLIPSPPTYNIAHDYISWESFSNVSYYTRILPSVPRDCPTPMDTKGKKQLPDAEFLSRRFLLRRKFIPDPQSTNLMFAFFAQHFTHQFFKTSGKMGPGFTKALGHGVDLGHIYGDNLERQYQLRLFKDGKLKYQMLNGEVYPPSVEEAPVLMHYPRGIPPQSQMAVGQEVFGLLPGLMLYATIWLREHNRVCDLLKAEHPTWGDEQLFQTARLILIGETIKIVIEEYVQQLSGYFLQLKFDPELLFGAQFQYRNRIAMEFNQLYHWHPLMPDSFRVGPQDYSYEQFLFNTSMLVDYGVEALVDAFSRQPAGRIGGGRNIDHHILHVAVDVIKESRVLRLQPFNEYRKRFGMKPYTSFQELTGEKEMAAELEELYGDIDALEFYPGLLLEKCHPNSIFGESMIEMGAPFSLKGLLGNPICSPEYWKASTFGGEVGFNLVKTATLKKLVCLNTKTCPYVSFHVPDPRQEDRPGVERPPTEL
# Chain of human Peripheral-type Benzodiazepine Receptor (PBR), TSPO (gene 706) (P30536 whole entry, looked up): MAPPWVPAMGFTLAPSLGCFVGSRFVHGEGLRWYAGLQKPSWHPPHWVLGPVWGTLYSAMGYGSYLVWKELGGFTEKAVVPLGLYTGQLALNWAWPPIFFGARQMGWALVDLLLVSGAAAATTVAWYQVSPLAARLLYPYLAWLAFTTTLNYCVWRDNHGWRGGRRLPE
# Chain of Agonist Androgen Response Element (ARE), AR (gene 367) (P10275 whole entry, looked up): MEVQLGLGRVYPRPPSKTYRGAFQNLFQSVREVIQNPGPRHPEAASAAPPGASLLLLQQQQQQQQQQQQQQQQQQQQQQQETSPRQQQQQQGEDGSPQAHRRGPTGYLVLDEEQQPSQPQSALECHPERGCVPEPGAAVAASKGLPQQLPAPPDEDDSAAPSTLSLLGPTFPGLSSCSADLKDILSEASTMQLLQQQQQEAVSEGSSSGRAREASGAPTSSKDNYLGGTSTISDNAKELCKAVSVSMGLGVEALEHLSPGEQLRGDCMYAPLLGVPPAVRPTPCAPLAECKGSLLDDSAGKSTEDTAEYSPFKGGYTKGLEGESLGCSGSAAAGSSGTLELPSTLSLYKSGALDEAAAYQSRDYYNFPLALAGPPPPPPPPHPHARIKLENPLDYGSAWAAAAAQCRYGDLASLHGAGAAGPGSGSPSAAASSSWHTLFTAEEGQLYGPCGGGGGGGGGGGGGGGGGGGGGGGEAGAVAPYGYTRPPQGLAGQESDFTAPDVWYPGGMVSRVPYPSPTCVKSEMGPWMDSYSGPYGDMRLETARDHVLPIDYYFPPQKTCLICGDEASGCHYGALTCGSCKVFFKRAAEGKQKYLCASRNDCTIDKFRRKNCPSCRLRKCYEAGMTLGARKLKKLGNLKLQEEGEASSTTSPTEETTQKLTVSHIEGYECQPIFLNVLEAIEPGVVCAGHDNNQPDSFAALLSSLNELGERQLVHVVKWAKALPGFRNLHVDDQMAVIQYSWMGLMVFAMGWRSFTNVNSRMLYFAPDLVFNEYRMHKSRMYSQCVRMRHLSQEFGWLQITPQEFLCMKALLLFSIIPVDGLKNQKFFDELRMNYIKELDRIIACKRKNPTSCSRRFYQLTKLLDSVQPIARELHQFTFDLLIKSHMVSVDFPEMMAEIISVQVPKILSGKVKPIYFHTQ
# Chain of Nucleoli Translocation, AR (gene 367) (P10275 whole entry, looked up): as above
# Chain of AR (gene 367) (P10275 whole entry, looked up): as above
# Chain of Estrogen receptor (Homo sapiens) (P03372 whole entry, looked up): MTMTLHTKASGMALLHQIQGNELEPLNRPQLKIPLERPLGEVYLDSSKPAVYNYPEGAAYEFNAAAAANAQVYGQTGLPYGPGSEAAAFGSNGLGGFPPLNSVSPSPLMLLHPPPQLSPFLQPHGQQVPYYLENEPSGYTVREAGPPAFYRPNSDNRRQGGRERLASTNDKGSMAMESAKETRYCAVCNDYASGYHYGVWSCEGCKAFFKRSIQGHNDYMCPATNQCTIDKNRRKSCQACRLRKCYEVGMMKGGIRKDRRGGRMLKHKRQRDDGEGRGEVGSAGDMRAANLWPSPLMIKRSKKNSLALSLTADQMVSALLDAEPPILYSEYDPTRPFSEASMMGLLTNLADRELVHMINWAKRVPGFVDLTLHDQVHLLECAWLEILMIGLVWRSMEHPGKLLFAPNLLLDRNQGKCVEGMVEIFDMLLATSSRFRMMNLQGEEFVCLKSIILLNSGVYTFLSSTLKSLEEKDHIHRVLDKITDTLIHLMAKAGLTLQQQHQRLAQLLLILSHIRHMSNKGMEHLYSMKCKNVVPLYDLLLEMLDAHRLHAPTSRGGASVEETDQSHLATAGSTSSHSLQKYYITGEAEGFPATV
smiles,measurement,setting,value
Cc1cc(C)c(S(=O)(=O)O)cc1N=Nc1cc(S(=O)(=O)O)c2ccccc2c1O,outcome,[1],inactive
same,outcome,[2],inactive
same,AC50,[3],29.5 µM (active)
same,outcome,[4],inactive
same,outcome,[5],inactive
same,outcome,[6],inactive
same,outcome,[7],inactive
same,outcome,[8],inactive
CC(C)CC(=O)O,AC50,[9],25 µM (active)
O=C(c1ccccc1)c1ccccc1O,outcome,[1],inactive
same,outcome,[2],inactive
same,outcome,[4],inactive
same,outcome,[5],inactive
same,outcome,[6],inactive
same,outcome,[7],inactive
same,outcome,[8],inactive
CCCCCCC1CCC(=O)O1 (stereo not given),outcome,[10],inactive
CN(C)c1ccc(C(c2ccccc2)c2ccc(N(C)C)cc2)cc1,AC50,[11],2.78 µM (active)
C=C1CC[C@H]2C[C@@H]1C2(C)C,outcome,[10],inactive
same,outcome,[3],inactive
c1cc(N(CC2CO2)CC2CO2)ccc1Cc1ccc(N(CC2CO2)CC2CO2)cc1 (stereo not given),outcome,[12],inactive
CO[Si](CCCNCCN)(OC)OC,outcome,[1],inactive
same,outcome,[2],inactive
same,outcome,[4],inactive
same,outcome,[5],inactive
same,outcome,[6],inactive
same,outcome,[7],inactive
same,outcome,[8],inactive
Cc1cc(-n2nc3ccc(Cl)cc3n2)c(O)c(C(C)(C)C)c1,AC50,[13],0.741 µM (active)
CC[N+](CC)(CC(=O)Nc1c(C)cccc1C)Cc1ccccc1,AC50,[14],3.49 µM (active)
same,AC50,[15],7.02 µM (active)
same,outcome,[13],inactive
same,AC50,[16],12.7 µM (active)
O=C(C(=O)c1ccccc1)c1ccccc1,outcome,[14],inactive
same,AC50,[11],9.56 µM (active)
same,outcome,[15],inactive
CCOC(=O)c1ccccc1,outcome,[10],inactive
CC[N+](CC)(CC(=O)Nc1c(C)cccc1C)Cc1ccccc1 (tested in a mixture with another compound),AC50,[11],4.38 µM (active)
Cc1ccccc1S(N)(=O)=O,AC50,[13],1.88 µM (active)
Oc1cccc2ccccc12,outcome,[17],inactive
same,outcome,[18],inactive
same,AC50,[19],2.44 µM (active)
same,outcome,[20],inactive
NC(N)=Nc1nc(CSCCC(N)=NS(N)(=O)=O)cs1,outcome,[17],inactive
same,outcome,[18],inactive
same,outcome,[19],inactive
same,outcome,[20],inactive
CCCCCCCCCCCCCCCCCC[N+](C)(C)C,outcome,[15],inactive
same,AC50,[16],2.61 µM (active)
COC(=O)c1ccccc1,outcome,[9],inactive
CC1=NN(c2cc(Cl)c(S(=O)(=O)O)cc2Cl)C(=O)C1N=Nc1ccc(S(=O)(=O)O)cc1 (stereo not given),outcome,[3],inactive
N#CCN(CC#N)CCN(CC#N)CC#N,outcome,[9],inactive
CN(C)CCC(c1ccc(Cl)cc1)c1ccccn1 (stereo not given),AC50,[14],3.21 µM (active)
same,AC50,[16],3.14 µM (active)
same,outcome,[17],inactive
same,outcome,[18],inactive
same,outcome,[19],inactive
same,outcome,[20],inactive
Oc1ccc(Oc2ccccc2)cc1,AC50,[12],6.92 µM (active)
CC(C)(C)C(=O)C(=O)O,outcome,[12],inactive
